Screening data as filed in PubChem BioAssay.
Rows were chosen to be rich in hits. Some 3.7% of all compounds tested hit in one or more screens of this group.
tim23-1 inh = growth inhibitors of tim23-1 mutant yeast. inhibition, % at 20 µM. AID 463212. actives 1.3% (n = 330,000). S. cerevisiae tim23-1 growth, BacTiter-Glo luminescence, 24 h;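 active means growth inhibition of the mutant yeast at or above 50%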;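 further: temperature-sensitive mutant grown at 25 °C; plate controls were DMSO-treated mutant yeast for no effect and medium wells lacking yeast for full effect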
TIM10 inh = TIM10 yeast growth inhibition; S. cerevisiae TIM10 strain growth, BacTiter-Glo luminescence, 24 h; AID 463195; actives 1.4% (n = 330,000); inhibition, % at 10 µM;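 active means inhibition of 40% or more at the single tested concentration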;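 further: wild-type TIM10 isogenic control strain grown at permissive 25 °C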
NLRP3 yeast inh = NALP3 inhibition in yeast | inhibition, % at 10 µM | actives 0.39% (n = 330,000) | Yeast reconstituted NLRP3/ASC/caspase-1, beta-gal luminescence, 24 h;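 active means inhibition of 50% or more; inactive means inhibition below 50%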;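 further: plate controls were induced DMSO wells for no effect and uninduced yeast grown without galactose for full effect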
tim10-1 inh = growth inhibitors of tim10-1 mutant yeast; inhibition, % at 20 µM; AID 463190; actives 2.2% (n = 330,000); S. cerevisiae tim10-1 ts strain growth, BacTiter-Glo, 24 h;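 active means inhibition of at least 40%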;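 further: mutant grown at 25 °C; 0% = DMSO wells with yeast and 100% = wells holding no yeast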
PfHsp90 yeast 2 = reduces growth (ATP signal) of yeast expressing P. falciparum Hsp90; S. cerevisiae expressing PfHsp90, BacTiter-Glo ATP, 48 h; yeast lacking PDR1 and PDR3 efflux regulators; inhibition, % at 9.4 µM; actives 0.32% (n = 310,000);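 active means every replicate shows inhibition above about 80%, whatever the replicate mean, limit read from the data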;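 further: 0% = DMSO neutral controls and 100% = 20 µM radicicol positive controls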
tim10-1 confirm = tim10-1 yeast growth inhibition, confirmed. inhibition, % at 20 µM. actives 56% (n = 7,400). shares compounds with tim10-1 inh. S. cerevisiae tim10-1 ts strain growth, BacTiter-Glo, 24 h. AID 463213;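 active means inhibition of yeast growth at or above a set limit in either of two repeat tests at 20 µM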;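 further: tim10-1 mutant grown at permissive 25 °C to find synthetic lethal compounds; 0% = DMSO yeast wells and 100% = medium wells without yeast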
* hit, by the source's call.

For CC(C)C(=O)Nc1ccc(-c2nc3ccccc3c(=O)o2)cc1 the results were tim23-1 inh 36.6, TIM10 inh 38.0, NLRP3 yeast inh 2.4, tim10-1 inh 56.1*, PfHsp90 yeast 2 0.8 and tim10-1 confirm 41.0*.
`COP(=O)(OC)c1ccc(NCc2cc(O)ccc2O)cc1` gave PfHsp90 yeast 2 -7.2.
Cc1ccc2cc(CN(CCN(C)C)C(=S)Nc3ccccc3)c(=O)[nH]c2c1C was read as tim23-1 inh 35.5, TIM10 inh 11.4, NLRP3 yeast inh -1.9, tim10-1 inh 40.2* and tim10-1 confirm 18.4.
`Cc1ccc(-c2nc(C(=O)NCCCN3CCOCC3)cc3c2[nH]c2ccccc23)cc1` gave tim23-1 inh 26.0, TIM10 inh 18.5, NLRP3 yeast inh -0.8, tim10-1 inh 40.5* and tim10-1 confirm 32.4*.
`CC1CCN(C(=O)CCC(=O)Nc2nnc(C3CCCCC3)s2)CC1` gave tim23-1 inh 14.8, TIM10 inh 17.4, NLRP3 yeast inh 3.7, tim10-1 inh 5.7 and PfHsp90 yeast 2 13.9.
`COc1ccc(/C=C/C(=O)NC(=S)NCC2CCCO2)cc1` (centres undefined) gave tim23-1 inh 0.9, TIM10 inh -0.3, NLRP3 yeast inh 0.7, tim10-1 inh 24.6 and PfHsp90 yeast 2 -31.2.
For COc1ccc2[nH]c(C(=O)N3CCN(c4ccccc4F)CC3)c(C)c2c1 the results were tim23-1 inh 44.7, TIM10 inh 19.2, NLRP3 yeast inh 21.9, tim10-1 inh 47.2*, PfHsp90 yeast 2 -61.3 and tim10-1 confirm 32.9*.
`CSc1ccc(S(=O)(=O)NCc2ccccc2Cl)cc1` gave tim23-1 inh 46.0, TIM10 inh 33.2, NLRP3 yeast inh 0.3, tim10-1 inh 52.4*, PfHsp90 yeast 2 -46.5 and tim10-1 confirm 48.7*.
`CC(O)Cn1nc([N+](=O)[O-])nc1N` (centres undefined) gave tim23-1 inh 11.3, TIM10 inh -1.5, NLRP3 yeast inh 2.3 and tim10-1 inh 13.1.
For Cn1c(=O)c2c(ncn2CC(=O)Nc2cc(S(=O)(=O)N3CCCCC3)ccc2O)n(C)c1=O the results were tim23-1 inh 0.3, TIM10 inh -3.7, NLRP3 yeast inh 10.2, tim10-1 inh -17.6 and PfHsp90 yeast 2 -29.0.
For COc1ccc(C2(C(=O)N3CCC(n4nc(-c5ccccc5)oc4=O)CC3)CC2)cc1 the results were tim23-1 inh 38.3, TIM10 inh 14.3, NLRP3 yeast inh -4.0, tim10-1 inh 41.3*, PfHsp90 yeast 2 36.3 and tim10-1 confirm 14.8.
Screening CS(=O)(=O)c1ccc(Sc2nc3ccccc3[nH]2)c([N+](=O)[O-])c1 returned tim23-1 inh 10.5, TIM10 inh 1.3, NLRP3 yeast inh 12.8, tim10-1 inh 10.0 and PfHsp90 yeast 2 17.4.
For Cc1ccc(NC(=O)c2cc(-c3ccccc3)nn2-c2ccccc2)cc1 the results were tim23-1 inh 21.1, TIM10 inh 32.5, NLRP3 yeast inh 13.0, tim10-1 inh 44.6*, PfHsp90 yeast 2 10.8 and tim10-1 confirm 31.5*.
Screening Cc1[nH]nc(-c2cccnc2)c1N=NN(C)C returned PfHsp90 yeast 2 4.5.
`N/C(Cc1ccc([N+](=O)[O-])cc1)=N\OC(=O)Cc1ccccc1` gave tim23-1 inh 15.4, TIM10 inh 14.3, NLRP3 yeast inh 31.4, tim10-1 inh 50.5*, PfHsp90 yeast 2 -0.7 and tim10-1 confirm 41.0*.
Screening O=C(Nc1ccc(Cl)c(Cl)c1)c1ccc(Cl)c(Cl)c1 returned tim23-1 inh 6.7, TIM10 inh 15.5, NLRP3 yeast inh 21.6, tim10-1 inh -28.9 and PfHsp90 yeast 2 7.7.
CCOc1cc(/C=C2/C(=O)N(c3ccccc3)N=C2C)ccc1OC(=O)c1ccco1 was read as tim23-1 inh 13.7, TIM10 inh 25.3, NLRP3 yeast inh 12.0, tim10-1 inh 40.4*, PfHsp90 yeast 2 12.1 and tim10-1 confirm 26.4.
For CC1CN(C(=O)Nc2ccc3snnc3c2)c2ccccc21 (centres undefined) the results were tim23-1 inh 47.5, TIM10 inh 24.7, NLRP3 yeast inh -3.2, tim10-1 inh 47.5*, PfHsp90 yeast 2 18.6 and tim10-1 confirm 22.0.
For CCCCCCCCC(=O)O the results were tim23-1 inh 42.7, TIM10 inh 11.8, NLRP3 yeast inh 7.7, tim10-1 inh 45.5* and tim10-1 confirm 2.4.
`CC(=O)Nc1ccc2nc(-c3ccccc3)cn2c1` gave tim23-1 inh 1.4, TIM10 inh -1.9, NLRP3 yeast inh 2.8, tim10-1 inh -21.0 and PfHsp90 yeast 2 -33.4.
Screening O=C(OCC(=O)N1CCc2ccccc21)c1c2c(nc3ccccc13)CCCC2 returned tim23-1 inh 33.9, TIM10 inh 39.6, NLRP3 yeast inh 24.0, tim10-1 inh 38.7 and PfHsp90 yeast 2 18.6.
Nc1nc(Nc2ccc(Cl)cc2)c(NC=O)c(=O)[nH]1 was read as tim23-1 inh 2.6, TIM10 inh 2.0, NLRP3 yeast inh 10.8 and tim10-1 inh 17.3.
`COCCN(C(=O)CSc1nnc(-c2cccc(OC)c2)n1C)c1c(N)n(Cc2ccccc2)c(=O)[nH]c1=O` gave tim23-1 inh -6.0, TIM10 inh 4.1, NLRP3 yeast inh -12.8 and tim10-1 inh 8.5.
For CCOC(=O)n1c(=O)n(Cc2ccccc2Cl)c2ccccc21 the results were tim23-1 inh 48.3, TIM10 inh 20.3, NLRP3 yeast inh 18.4, tim10-1 inh 42.7*, PfHsp90 yeast 2 -15.9 and tim10-1 confirm 33.3*.
O=C(Nc1ccc(C(F)(F)F)cc1)C1CCN(c2cnccn2)CC1 was read as tim23-1 inh 28.3, TIM10 inh 10.3, NLRP3 yeast inh 13.4, tim10-1 inh 41.4*, PfHsp90 yeast 2 23.0 and tim10-1 confirm 2.1.
Cc1cc(N2CCN(S(=O)(=O)c3ccccc3)CC2)nc2c(C)cccc12 was read as tim23-1 inh 24.3, TIM10 inh 24.9, NLRP3 yeast inh 3.3, tim10-1 inh 38.2 and PfHsp90 yeast 2 -18.7.
`CCOc1cc2nc3c4ccccc4n(C)c3nc2cc1OCC` gave tim23-1 inh 19.9, TIM10 inh 10.6, NLRP3 yeast inh 22.4, tim10-1 inh 47.4*, PfHsp90 yeast 2 -12.4 and tim10-1 confirm 16.8.
For COc1cccc(/C=N/NC(=O)C(=O)NCc2ccco2)c1O the results were tim23-1 inh 37.2, TIM10 inh 30.6, NLRP3 yeast inh 7.5, tim10-1 inh 58.2*, PfHsp90 yeast 2 -8.2 and tim10-1 confirm 13.8.
CC(C)(C)OC(=O)NCCCC1=CC2=CC(=O)C(C)(OC(=O)C3CCCC3)C(=O)C2=CO1 (centres undefined) was read as tim23-1 inh -1.7, TIM10 inh 2.0, NLRP3 yeast inh 11.3 and tim10-1 inh 2.5.
